# Laboratory results published in article PMC7862700, “An all-to-all approach to the identification of sequence-specific readers for epigenetic DNA modifications on cytosine”.
# Tests used:
# Test in all cases: DAPPL (digital affinity profiling via proximity ligation, sequencing); 10 mM Tris-HCl pH 7.5, 50 mM NaCl, 1 mM DTT, 4% glycerol, room temperature, 30 min; GST-TFs on glutathione beads, 16-mer random dsDNA library, 0.1% formaldehyde crosslink after washing; high values mean tight binding
# FLI1 = biological target: T1, FLI1 (Homo sapiens, UniProt Q01543 1-452); settings: protein: recombinant; tags: N-terminal GST; dsDNA, one strand shown
# T1 sequence: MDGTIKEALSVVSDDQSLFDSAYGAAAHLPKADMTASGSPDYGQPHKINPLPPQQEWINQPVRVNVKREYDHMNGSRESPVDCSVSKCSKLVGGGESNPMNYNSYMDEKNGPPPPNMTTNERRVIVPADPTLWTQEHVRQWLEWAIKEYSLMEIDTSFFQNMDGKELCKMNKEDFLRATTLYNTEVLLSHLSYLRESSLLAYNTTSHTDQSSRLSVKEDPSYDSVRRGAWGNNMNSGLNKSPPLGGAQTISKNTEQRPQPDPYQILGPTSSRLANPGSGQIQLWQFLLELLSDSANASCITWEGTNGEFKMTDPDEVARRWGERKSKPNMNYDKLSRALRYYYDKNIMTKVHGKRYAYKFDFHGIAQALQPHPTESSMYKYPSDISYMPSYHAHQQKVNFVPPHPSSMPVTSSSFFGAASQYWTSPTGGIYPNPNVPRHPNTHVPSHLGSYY
# In short: (§1)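 GST fusions of human transcription factors were expressed in yeast and captured with glutathione beads. Once given DNA barcodes and pooled alongside a tag-only sample, they were incubated for 30 min at room temperature with 200 nmole of a random double-stranded 16-mer DNA library in Tris/NaCl/DTT/glycerol buffer, then washed, crosslinked (0.1% formaldehyde), proximity-ligated, PCR-amplified and sequenced on an Illumina NextSeq500. The binding signal of each hexamer is its read frequency for a factor divided by its frequency for the tag-only sample.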
# ELK1 = biological target: T2, ELK1 (Homo sapiens, UniProt P19419 1-428); settings: protein: recombinant; tags: N-terminal GST; dsDNA, one strand shown
# T2 sequence: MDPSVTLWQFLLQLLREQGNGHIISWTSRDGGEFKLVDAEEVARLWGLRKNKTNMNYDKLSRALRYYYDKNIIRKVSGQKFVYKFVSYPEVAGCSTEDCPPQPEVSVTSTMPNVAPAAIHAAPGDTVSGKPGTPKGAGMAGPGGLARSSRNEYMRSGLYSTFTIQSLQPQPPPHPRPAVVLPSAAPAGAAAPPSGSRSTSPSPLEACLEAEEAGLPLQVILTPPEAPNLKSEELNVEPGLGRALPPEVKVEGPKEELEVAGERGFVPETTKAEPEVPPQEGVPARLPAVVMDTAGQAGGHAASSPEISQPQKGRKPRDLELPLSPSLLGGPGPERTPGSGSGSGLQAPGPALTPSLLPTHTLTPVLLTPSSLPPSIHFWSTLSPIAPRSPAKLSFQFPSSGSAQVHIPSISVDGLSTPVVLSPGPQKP
# In short: as §1
# GABPA = biological target: T3, GABPA (Homo sapiens, UniProt Q06546 1-454); settings: protein: recombinant; tags: N-terminal GST; dsDNA, one strand shown
# T3 sequence: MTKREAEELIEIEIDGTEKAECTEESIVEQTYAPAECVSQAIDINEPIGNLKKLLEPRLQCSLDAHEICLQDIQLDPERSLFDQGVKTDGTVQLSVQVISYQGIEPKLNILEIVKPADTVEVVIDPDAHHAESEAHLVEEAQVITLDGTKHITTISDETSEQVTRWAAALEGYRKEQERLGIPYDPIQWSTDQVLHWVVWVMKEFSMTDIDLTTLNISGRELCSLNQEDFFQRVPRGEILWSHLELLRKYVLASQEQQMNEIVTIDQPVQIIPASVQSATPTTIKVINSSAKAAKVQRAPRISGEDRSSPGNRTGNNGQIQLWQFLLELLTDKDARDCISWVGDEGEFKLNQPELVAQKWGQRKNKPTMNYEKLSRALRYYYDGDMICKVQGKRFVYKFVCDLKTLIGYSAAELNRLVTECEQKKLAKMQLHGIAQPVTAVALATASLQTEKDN
# In short: as §1
# ERG = biological target: T4, ERG (Homo sapiens, UniProt P11308 1-479); settings: protein: recombinant; tags: N-terminal GST; dsDNA, one strand shown
# T4 sequence: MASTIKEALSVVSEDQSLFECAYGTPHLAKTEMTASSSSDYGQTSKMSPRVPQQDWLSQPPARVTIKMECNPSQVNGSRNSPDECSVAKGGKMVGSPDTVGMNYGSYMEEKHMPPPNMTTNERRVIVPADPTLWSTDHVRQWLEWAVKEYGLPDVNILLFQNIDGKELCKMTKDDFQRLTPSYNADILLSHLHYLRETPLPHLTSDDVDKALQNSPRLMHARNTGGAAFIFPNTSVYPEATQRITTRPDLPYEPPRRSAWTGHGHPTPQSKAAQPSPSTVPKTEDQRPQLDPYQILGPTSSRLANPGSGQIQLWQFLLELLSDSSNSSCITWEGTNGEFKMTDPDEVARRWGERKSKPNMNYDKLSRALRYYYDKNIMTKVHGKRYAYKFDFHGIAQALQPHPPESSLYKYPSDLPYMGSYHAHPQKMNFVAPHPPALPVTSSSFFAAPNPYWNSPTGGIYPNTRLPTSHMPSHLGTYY
# In short: as §1
# ELF1 = ELF1 (Homo sapiens, UniProt P32519 1-619); settings: protein: recombinant; tags: N-terminal GST; dsDNA, one strand shown
# In short: as §1
# EHF = biological target: T5, EHF (Homo sapiens, UniProt Q9NZC4 1-300); settings: protein: recombinant; tags: N-terminal GST; dsDNA, one strand shown
# T5 sequence: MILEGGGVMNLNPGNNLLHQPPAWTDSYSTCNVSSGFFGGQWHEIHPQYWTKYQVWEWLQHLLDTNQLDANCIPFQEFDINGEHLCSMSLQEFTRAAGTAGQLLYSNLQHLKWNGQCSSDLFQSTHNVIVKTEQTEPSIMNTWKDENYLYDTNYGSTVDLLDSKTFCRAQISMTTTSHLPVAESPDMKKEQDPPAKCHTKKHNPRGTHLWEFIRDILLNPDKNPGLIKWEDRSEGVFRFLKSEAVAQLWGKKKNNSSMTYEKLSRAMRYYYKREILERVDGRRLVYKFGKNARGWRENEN
# In short: as §1
# SPI1 = SPI1 (Homo sapiens, UniProt P17947 1-270); settings: protein: recombinant; tags: N-terminal GST; dsDNA, one strand shown
# In short: as §1
# SPIB = SPIB (Homo sapiens, UniProt Q01892 1-262); settings: protein: recombinant; tags: N-terminal GST; dsDNA, one strand shown
# In short: as §1
# ELK3 = biological target: T6, ELK3 (Homo sapiens, UniProt P41970 1-407); settings: protein: recombinant; tags: N-terminal GST; dsDNA, one strand shown
# T6 sequence: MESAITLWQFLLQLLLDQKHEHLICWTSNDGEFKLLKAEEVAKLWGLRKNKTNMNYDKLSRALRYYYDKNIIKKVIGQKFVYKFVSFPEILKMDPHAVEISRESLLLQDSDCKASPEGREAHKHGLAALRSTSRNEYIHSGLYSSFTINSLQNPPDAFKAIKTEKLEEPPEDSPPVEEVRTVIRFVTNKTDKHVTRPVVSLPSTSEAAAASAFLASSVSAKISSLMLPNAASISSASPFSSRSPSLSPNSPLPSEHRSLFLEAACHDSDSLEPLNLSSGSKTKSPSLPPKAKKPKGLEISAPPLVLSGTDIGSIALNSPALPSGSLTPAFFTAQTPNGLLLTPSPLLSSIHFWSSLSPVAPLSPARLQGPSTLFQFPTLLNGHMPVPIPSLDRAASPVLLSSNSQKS
# In short: as §1
# FEV = biological target: T7, FEV (Homo sapiens, UniProt Q99581 1-238); settings: protein: recombinant; tags: N-terminal GST; dsDNA, one strand shown
# T7 sequence: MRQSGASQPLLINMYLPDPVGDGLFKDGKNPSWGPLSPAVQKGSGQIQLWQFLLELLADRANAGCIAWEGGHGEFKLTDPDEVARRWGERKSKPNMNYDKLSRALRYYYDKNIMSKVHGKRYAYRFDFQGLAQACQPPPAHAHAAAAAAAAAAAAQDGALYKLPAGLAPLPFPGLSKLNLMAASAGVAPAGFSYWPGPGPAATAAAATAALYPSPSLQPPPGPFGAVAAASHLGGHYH
# In short: as §1
# ETV5 = ETV5 (Homo sapiens, UniProt P41161 1-510); settings: protein: recombinant; tags: N-terminal GST; dsDNA, one strand shown
# In short: as §1
# HSF1 = HSF1 (Homo sapiens, UniProt Q00613 1-529); settings: protein: recombinant; tags: N-terminal GST; chain copies: 3; dsDNA, one strand shown
# In short: as §1
# SPIC = biological target: T8, SPIC (Homo sapiens, UniProt Q8N5J4 1-248); settings: protein: recombinant; tags: N-terminal GST; dsDNA, one strand shown
# T8 sequence: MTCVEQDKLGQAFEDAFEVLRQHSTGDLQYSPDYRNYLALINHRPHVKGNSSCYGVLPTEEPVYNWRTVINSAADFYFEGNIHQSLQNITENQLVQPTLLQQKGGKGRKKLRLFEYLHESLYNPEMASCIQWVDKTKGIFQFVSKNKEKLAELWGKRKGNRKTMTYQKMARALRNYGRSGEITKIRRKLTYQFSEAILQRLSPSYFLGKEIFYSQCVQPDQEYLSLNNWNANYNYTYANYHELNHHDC
# In short: as §1
# ELF4 = ELF4 (Homo sapiens, UniProt Q99607 1-663); settings: protein: recombinant; tags: N-terminal GST; dsDNA, one strand shown
# In short: as §1
# ELK4 = biological target: T9, ELK4 (Homo sapiens, UniProt P28324-2 1-405); settings: protein: recombinant; tags: N-terminal GST; dsDNA, one strand shown
# T9 sequence: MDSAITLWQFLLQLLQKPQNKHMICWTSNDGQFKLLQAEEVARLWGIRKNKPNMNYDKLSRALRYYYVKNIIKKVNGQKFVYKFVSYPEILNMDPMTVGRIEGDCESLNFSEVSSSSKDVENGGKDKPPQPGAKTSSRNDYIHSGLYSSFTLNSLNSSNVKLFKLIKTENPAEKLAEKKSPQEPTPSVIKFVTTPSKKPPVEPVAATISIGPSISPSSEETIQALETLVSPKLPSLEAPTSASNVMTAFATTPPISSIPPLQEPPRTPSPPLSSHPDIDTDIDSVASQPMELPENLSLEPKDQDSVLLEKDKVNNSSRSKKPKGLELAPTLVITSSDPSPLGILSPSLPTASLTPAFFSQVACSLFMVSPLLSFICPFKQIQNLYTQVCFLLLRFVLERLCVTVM
# In short: as §1
# ETV2 = biological target: T10, ETV2 (Homo sapiens, UniProt O00321 1-342); settings: protein: recombinant; tags: N-terminal GST; dsDNA, one strand shown
# T10 sequence: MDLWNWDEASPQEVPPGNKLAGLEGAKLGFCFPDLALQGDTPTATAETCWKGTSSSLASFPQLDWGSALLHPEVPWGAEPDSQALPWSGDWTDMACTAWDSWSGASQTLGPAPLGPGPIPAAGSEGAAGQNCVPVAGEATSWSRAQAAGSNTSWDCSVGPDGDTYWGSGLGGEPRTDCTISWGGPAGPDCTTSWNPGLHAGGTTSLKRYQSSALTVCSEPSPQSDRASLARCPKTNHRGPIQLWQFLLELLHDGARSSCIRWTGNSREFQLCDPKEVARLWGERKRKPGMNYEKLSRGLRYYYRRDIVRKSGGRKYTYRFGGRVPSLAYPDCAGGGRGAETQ
# In short: as §1
# ELF3 = biological target: T11, ELF3 (Homo sapiens, UniProt P78545 1-371); settings: protein: recombinant; tags: N-terminal GST; dsDNA, one strand shown
# T11 sequence: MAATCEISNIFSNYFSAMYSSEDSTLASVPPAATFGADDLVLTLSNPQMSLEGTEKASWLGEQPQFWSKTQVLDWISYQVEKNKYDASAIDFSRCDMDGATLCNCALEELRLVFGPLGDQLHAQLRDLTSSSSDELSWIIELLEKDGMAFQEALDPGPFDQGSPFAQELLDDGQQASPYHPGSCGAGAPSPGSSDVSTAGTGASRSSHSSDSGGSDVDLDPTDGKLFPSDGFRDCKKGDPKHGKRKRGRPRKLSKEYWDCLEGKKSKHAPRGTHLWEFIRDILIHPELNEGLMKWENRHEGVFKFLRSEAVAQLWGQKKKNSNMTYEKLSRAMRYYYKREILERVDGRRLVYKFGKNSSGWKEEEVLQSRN
# In short: as §1
# CRX = CRX (Homo sapiens, UniProt O43186 1-299); settings: protein: recombinant; tags: N-terminal GST; dsDNA, one strand shown
# In short: as §1
# ETV1 = ETV1 (Homo sapiens, UniProt P50549 1-477); settings: protein: recombinant; tags: N-terminal GST; dsDNA, one strand shown
# In short: as §1
# ETV1, sequence (P50549 whole entry): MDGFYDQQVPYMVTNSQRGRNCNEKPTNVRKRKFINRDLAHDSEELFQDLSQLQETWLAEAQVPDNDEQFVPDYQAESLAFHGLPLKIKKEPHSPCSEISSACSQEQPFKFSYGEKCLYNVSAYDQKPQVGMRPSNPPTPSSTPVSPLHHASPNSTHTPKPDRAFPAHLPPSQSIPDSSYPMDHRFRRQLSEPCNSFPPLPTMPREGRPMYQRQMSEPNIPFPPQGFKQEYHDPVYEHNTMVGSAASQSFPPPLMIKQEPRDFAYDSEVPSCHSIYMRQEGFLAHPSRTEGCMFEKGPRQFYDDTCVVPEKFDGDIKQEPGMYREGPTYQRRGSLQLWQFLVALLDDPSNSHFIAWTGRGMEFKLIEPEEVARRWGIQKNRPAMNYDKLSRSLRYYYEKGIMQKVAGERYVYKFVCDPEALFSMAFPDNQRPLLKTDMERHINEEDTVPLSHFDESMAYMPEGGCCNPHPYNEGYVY
# ELF4, sequence (Q99607 whole entry): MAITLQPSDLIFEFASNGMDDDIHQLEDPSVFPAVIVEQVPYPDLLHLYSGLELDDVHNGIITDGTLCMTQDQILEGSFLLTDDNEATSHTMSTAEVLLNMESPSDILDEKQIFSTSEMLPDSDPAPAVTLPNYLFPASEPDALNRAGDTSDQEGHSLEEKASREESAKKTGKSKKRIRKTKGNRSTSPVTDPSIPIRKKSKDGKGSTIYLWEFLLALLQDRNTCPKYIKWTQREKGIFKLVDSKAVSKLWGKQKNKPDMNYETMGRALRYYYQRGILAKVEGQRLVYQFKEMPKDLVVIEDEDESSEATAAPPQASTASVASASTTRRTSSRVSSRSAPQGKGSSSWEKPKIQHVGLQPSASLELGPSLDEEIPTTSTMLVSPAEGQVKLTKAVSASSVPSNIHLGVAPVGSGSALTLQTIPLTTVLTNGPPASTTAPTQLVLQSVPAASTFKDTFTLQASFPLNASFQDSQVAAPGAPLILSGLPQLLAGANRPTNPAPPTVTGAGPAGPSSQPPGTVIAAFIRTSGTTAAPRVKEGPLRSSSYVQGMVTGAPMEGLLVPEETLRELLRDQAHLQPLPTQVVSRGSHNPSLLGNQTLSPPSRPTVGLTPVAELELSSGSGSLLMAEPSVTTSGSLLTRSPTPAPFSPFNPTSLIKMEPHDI
# ELF1, sequence (P32519 whole entry): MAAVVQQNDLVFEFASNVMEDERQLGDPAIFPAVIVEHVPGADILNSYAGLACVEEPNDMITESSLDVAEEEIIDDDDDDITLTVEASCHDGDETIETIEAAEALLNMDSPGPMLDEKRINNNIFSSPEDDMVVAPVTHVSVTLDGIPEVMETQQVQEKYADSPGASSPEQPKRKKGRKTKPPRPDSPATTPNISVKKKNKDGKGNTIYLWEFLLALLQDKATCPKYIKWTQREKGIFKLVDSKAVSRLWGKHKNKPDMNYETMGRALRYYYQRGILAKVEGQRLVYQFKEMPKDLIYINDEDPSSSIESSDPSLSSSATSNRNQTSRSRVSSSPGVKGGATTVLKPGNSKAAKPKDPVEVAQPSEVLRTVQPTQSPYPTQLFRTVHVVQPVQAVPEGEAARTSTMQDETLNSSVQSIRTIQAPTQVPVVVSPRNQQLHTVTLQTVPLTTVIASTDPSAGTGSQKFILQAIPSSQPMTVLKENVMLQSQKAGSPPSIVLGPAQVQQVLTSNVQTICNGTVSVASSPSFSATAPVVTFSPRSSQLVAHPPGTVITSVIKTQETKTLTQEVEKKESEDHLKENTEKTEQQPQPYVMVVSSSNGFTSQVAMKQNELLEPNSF
# CRX, sequence (O43186 whole entry): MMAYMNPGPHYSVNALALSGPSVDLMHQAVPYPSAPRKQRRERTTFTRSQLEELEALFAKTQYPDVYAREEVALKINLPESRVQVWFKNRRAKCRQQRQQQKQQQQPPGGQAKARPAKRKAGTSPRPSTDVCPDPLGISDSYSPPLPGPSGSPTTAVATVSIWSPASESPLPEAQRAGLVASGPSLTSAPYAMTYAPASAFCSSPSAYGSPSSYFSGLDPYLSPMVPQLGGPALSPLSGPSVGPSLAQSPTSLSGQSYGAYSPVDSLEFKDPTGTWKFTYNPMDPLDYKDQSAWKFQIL
# HSF1, sequence (Q00613 whole entry): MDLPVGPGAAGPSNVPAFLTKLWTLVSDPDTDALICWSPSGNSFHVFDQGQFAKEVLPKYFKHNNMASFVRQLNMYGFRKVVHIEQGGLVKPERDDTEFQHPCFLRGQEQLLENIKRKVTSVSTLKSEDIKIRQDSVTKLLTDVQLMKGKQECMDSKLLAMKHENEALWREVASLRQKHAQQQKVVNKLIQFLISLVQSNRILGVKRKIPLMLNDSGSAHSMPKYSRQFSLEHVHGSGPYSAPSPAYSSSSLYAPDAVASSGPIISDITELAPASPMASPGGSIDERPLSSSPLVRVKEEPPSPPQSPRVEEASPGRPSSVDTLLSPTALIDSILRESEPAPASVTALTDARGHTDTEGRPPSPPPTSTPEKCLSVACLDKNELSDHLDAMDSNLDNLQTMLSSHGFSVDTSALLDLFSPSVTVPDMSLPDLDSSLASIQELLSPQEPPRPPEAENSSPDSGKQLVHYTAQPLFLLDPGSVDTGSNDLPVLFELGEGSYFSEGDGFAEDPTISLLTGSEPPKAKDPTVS
# ETV5, sequence (P41161 whole entry): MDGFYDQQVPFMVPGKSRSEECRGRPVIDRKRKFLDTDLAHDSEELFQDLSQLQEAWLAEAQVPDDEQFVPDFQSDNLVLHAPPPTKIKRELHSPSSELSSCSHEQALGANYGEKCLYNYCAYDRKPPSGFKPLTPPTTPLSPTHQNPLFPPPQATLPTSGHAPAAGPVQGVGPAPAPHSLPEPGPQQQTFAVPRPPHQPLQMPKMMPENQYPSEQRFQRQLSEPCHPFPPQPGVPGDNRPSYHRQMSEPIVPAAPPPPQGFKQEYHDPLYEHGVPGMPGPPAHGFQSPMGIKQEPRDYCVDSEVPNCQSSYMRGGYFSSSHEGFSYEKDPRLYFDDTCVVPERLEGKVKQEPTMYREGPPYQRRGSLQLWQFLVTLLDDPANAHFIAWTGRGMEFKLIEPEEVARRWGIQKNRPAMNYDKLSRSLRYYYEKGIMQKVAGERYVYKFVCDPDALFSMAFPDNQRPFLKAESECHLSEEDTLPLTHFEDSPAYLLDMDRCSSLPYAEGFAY
# SPIB, sequence (Q01892 whole entry): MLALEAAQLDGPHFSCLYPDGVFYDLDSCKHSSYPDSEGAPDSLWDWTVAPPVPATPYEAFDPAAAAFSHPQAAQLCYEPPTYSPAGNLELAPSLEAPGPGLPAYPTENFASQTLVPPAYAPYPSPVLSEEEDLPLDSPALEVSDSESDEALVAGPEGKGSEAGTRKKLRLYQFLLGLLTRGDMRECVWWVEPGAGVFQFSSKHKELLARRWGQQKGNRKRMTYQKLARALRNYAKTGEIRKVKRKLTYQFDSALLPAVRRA
sequence,measurement,setting,value
TATTGC,binding signal,FLI1,"1.39 fold enrichment (6-mer frequency, TF over GST control)"
same,binding signal,ELK1,"1.33 fold enrichment (6-mer frequency, TF over GST control)"
same,binding signal,GABPA,"1.44 fold enrichment (6-mer frequency, TF over GST control)"
same,binding signal,ERG,"1.31 fold enrichment (6-mer frequency, TF over GST control)"
same,binding signal,ELF1,"1.41 fold enrichment (6-mer frequency, TF over GST control)"
same,binding signal,EHF,"1.3 fold enrichment (6-mer frequency, TF over GST control)"
same,binding signal,SPI1,"1.32 fold enrichment (6-mer frequency, TF over GST control)"
same,binding signal,SPIB,"1.37 fold enrichment (6-mer frequency, TF over GST control)"
same,binding signal,ELK3,"1.3 fold enrichment (6-mer frequency, TF over GST control)"
same,binding signal,FEV,"1.33 fold enrichment (6-mer frequency, TF over GST control)"
same,binding signal,ETV5,"1.34 fold enrichment (6-mer frequency, TF over GST control)"
same,binding signal,HSF1,"1.21 fold enrichment (6-mer frequency, TF over GST control)"
same,binding signal,SPIC,"1.5 fold enrichment (6-mer frequency, TF over GST control)"
same,binding signal,ELF4,"1.41 fold enrichment (6-mer frequency, TF over GST control)"
same,binding signal,ELK4,"1.29 fold enrichment (6-mer frequency, TF over GST control)"
same,binding signal,ETV2,"1.22 fold enrichment (6-mer frequency, TF over GST control)"
same,binding signal,ELF3,"1.2 fold enrichment (6-mer frequency, TF over GST control)"
same,binding signal,CRX,"1.47 fold enrichment (6-mer frequency, TF over GST control)"
same,binding signal,ETV1,"1.45 fold enrichment (6-mer frequency, TF over GST control)"
